This passage reports Potency and outcome results from PubChem BioAssay (Tox21).

Each structure is given as a SMILES string. Inconclusive results are not listed. Unmarked numbers belong to inactive results. Calls of active or inactive are those of the source. Unless noted, calls come from the whole dose curve; as a rule, active = well fitted curve in the direction sought with a large enough effect in the repeat runs; inconclusive = weak or mixed curves; inactive = no such curve, though single readings can be large; an effect the other way counts as inactive or inconclusive.

Assay [1] addresses Aryl hydrocarbon receptor (Homo sapiens) (UniProt P35869). As to the kind of experiment: qHTS assay to identify small molecule that activate the aryl hydrocarbon receptor (AhR) signaling pathway (AID 743085).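 Note: HG2L7.5c1 human HepG2 liver cells with stably integrated DRE-driven firefly reporter; series mostly up to about 70 µM; nearly all actives have a fitted effect of over 15% in size.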 The method, boiled down:
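Measured in HG2L7.5c1 cells: CellTiter-Fluor signal (30 min incubation, 37C) for viability, then luciferase luminescence (30 min, room temperature). Compound contact time was 24 h at 37C, following a 5 h pre-incubation.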
(In qHTS, concentration-response curves come from the screen itself.)

A short description of assay [2]: qHTS assay to identify small molecule that activate the aryl hydrocarbon receptor (AhR) signaling pathway - cell viability counter screen (AID 743086).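 Note: HepG2 liver cells carrying the AhR DRE luciferase reporter; series mostly up to about 70 µM; nearly all actives have a fitted effect of over 45% in size.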 The method, boiled down: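 HepG2-AhR-luc (HG2L7.5c1) cells, 4000/well, were preincubated 5 h at 37C, exposed to compound in qHTS format for 24 hr at 37C, then given CellTiter-Fluor for 30 min; viability was read as fluorescence in the reporter wells.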

Assay [3] is described as follows: qHTS assay to identify small molecule antagonists of the peroxisome proliferator-activated receptor gamma (PPARg) signaling pathway - cell viability counter screen (AID 743194). Note: nearly all actives have a fitted effect of over 55% in size. Put shortly: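 PPARg-UAS-bla HEK293H cells were plated, rested 5 h at 37 C, then treated with compounds plus rosiglitazone (50 nM final) for 17 h at 37 C; viability was then read by CellTiter-Glo luminescence after 30 min at room temperature.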

A short description of assay [4]: qHTS assay for small molecule agonists of the antioxidant response element (ARE) signaling pathway (AID 743202; active = well fitted activation curve with a large enough effect in the signal ratio in the repeat runs, not every such curve was filed as active; the % refers to the signal ratio). The method, boiled down: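 Read-out: LiveBLAzer B/G FRET substrate fluorescence after 2 h at room temperature, following 16 h compound treatment at 37 C of HepG2 cells carrying an ARE-driven beta-lactamase reporter.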
A short description of assay [5]: qHTS assay for small molecule agonists of the antioxidant response element (ARE) signaling pathway - cell viability counter screen (AID 743203; calls by dose curve; note: nearly all actives have a fitted effect of over 55% in size). Put shortly: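 Cells (ARE-bla HepG2, 2,000/well) receive DMSO-dissolved compounds after a 5 hrs rest. Plates incubate 16 hrs at 37C/5% CO2. CellTiter-Glo luminescence is then recorded after 30 min at room temperature.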

Assay [6] in a line: qHTS assay for small molecule activators of the heat shock response signaling pathway (AID 743210; active = well fitted activation curve with a large enough effect in the signal ratio in the repeat runs, with a control signal flat, not every such curve was filed as active; the % refers to the signal ratio; note: series mostly up to about 63 µM). The method, boiled down:
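HSE-bla HeLa cells (beta-lactamase reporter under heat shock response elements) were exposed to compounds for 5 h at 37 C, then loaded with LiveBLAzer B/G FRET substrate for 2.5 h at room temperature before fluorescence reading.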

Assay [7] concerns the target Peroxisome proliferator-activated receptor gamma (Homo sapiens) (UniProt P37231). The assay can be described thus: qHTS assay to identify small molecule antagonists of the peroxisome proliferator-activated receptor gamma (PPARg) signaling pathway (AID 743191; calls by dose curve; note: series mostly up to about 63 µM; nearly all actives have a fitted effect of over 30% in size). The method, boiled down:
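GeneBLAzer PPARg UAS-bla HEK293H cells carrying a UAS-driven beta-lactamase reporter were plated at 3000 cells/well, preincubated 5 h at 37C, then given compound for 17 h at 37C; LiveBLAzer B/G FRET substrate was read after 1 h at room temperature.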

Assay [8] has the same target. The assay can be described thus: qHTS assay to identify small molecule agonists of the peroxisome proliferator-activated receptor gamma (PPARg) signaling pathway (AID 743094; active = well fitted activation curve with a large enough effect in the signal ratio in the repeat runs, not every such curve was filed as active; the % refers to the signal ratio). The method, boiled down: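 Stably transfected HEK293H cells (GeneBLAzer PPARg UAS-bla) were incubated with test substances for 17 h at 37C after a 5 h pre-incubation; beta-lactamase activity was then detected by FRET substrate fluorescence.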

Assay [9] is described as follows: qHTS assay for small molecule activators of the heat shock response signaling pathway - cell viability counter screen (AID 743209). Note: nearly all actives have a fitted effect of over 50% in size. The method, boiled down:
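Quantitative HTS format, Tox21 10K library. HeLa cells carrying an HSE-driven beta-lactamase reporter were treated 5 h at 37 C, then assessed for viability by CellTiter-Glo luminescence.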

Assay [10] can be described thus: qHTS assay to identify aromatase inhibitors - cell viability counter screen (AID 743084).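 Note: cells stimulated with testosterone during compound exposure; nearly all actives have a fitted effect of over 55% in size.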 Note: potency is the fitted concentration of half-maximal effect.

Sequence of Peroxisome proliferator-activated receptor gamma (Homo sapiens) (P37231 whole entry, looked up): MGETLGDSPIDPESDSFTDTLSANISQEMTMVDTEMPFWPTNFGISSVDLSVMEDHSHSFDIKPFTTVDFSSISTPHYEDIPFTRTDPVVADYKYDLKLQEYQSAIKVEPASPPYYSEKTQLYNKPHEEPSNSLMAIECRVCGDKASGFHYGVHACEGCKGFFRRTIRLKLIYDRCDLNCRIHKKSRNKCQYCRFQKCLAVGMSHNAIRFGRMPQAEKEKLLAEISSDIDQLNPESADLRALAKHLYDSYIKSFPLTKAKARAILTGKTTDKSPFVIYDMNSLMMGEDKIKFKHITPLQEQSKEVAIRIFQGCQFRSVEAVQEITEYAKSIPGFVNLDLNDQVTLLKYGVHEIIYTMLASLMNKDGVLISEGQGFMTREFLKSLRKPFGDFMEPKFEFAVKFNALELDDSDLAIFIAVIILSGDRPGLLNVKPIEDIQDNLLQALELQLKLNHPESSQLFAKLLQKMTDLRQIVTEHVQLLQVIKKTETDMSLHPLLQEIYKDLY
Sequence of Aryl hydrocarbon receptor (Homo sapiens) (P35869 whole entry, looked up): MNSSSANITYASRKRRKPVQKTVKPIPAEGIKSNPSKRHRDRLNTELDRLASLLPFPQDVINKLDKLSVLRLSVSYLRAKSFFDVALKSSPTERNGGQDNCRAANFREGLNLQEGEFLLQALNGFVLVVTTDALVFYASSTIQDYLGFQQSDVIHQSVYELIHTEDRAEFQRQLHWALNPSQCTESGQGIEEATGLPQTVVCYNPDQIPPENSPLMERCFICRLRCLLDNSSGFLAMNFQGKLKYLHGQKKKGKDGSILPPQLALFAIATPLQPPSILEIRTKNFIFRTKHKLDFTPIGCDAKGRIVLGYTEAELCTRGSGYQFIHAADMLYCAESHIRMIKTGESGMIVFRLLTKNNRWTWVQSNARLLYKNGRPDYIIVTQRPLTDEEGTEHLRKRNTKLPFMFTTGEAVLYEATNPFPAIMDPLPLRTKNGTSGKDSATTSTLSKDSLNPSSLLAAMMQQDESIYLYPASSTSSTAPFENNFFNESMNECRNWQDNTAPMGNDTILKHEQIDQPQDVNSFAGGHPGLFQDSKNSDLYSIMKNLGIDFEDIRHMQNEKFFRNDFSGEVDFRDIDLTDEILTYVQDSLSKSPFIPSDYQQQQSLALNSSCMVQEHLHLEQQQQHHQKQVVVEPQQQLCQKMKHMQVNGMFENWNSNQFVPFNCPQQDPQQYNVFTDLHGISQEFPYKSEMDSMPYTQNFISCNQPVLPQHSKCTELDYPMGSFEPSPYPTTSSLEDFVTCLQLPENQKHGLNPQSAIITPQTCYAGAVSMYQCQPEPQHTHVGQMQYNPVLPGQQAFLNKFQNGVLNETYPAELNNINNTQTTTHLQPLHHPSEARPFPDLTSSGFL

As for `CC(C)COC(=O)/C=C/c1ccccc1`, the Potency result in assay [1], in assay [2] and in [4] was “inactive” throughout. Further, the call in [3], in assay [5] and in [6] was inactive.
As for `CCCCCN(CCCOC)C(=O)C(CCC(=O)O)NC(=O)c1ccc(Cl)c(Cl)c1` (stereo unspecified), the Potency entry in [7] and in assay [4] was “inactive” throughout. In addition, the call in assay [3], in assay [5] and in [6] was inactive.
For `COc1cc([N+](=O)[O-])ccc1N`, the Potency result in assay [1] and in [4] was “inactive” throughout. Further, the compound was classed as inactive in assay [8], in assay [5], in assay [9] and in assay [6].
Take `C[Si]1(C)N[Si](C)(C)N[Si](C)(C)N1`: the Potency result in assay [10], in assay [2] and in assay [4] was “inactive” throughout. For the same compound, the result in assay [3] and in assay [5] was inactive.
`CCCCC(CC)CNC(=O)CC(C)OC(=O)CCC(=O)O` (stereo unspecified): the call in assay [3], in assay [5] and in [9] was inactive. Also, in assay [4], the Potency entry was “inactive”.
On to `C=CCOCC(CO)(COCC=C)COCC=C`, for which the Potency entry in [10], in assay [2] and in assay [4] was “inactive” in each case. The compound was classed as inactive in assay [5] and in assay [6].
In the case of `c1ccccc1`, the Potency entry in assay [7] and in assay [4] was “inactive” throughout. The compound was called inactive in [3] and in assay [5].
For the compound `CCOC(=O)CC#N`, the Potency entry in assay [1], in assay [2], in assay [7] and in [4] was “inactive” in each case. Also, the outcome in assay [8], in [3], in assay [5], in assay [9] and in [6] was inactive.
On to `Cc1nc2n(c(=O)c1CCN1CCC(C(=O)c3ccc(F)cc3)CC1)CCS2`, for which the Potency result in [7] was “inactive”. Further, the call in assay [3], in assay [5], in assay [9] and in [6] was inactive.
`Nc1nc(=O)n([C@@H]2O[C@H](CO)[C@@H](O)[C@@H]2F)cc1I`: the compound was called inactive in [3], in [5] and in [9]. In assay [4], the Potency result was “inactive”.
On to `Cc1cccc(NC(=S)N(C)C)c1`, for which the Potency entry in assay [2] and in assay [4] was “inactive” throughout. In addition, the compound was classed as inactive in assay [3], in assay [5] and in [9].
`CNC(=O)C(c1ccccc1)c1ccccc1`: the Potency result in [1] and in assay [4] was “inactive” throughout. The outcome in assay [3], in [5] and in [9] was inactive.
As to `Nc1ccc(C(=O)OCC(O)CO)cc1` (stereo unspecified), the Potency entry in assay [7] and in assay [4] was “inactive” in each case. In addition, the compound was called inactive in assay [3], in assay [5], in assay [9] and in assay [6].
For `CCCCCCCCCCCCCCCCCCN(C)C`, the compound was classed as inactive in assay [3], in assay [5], in assay [9] and in assay [6]. The Potency entry in assay [4] is “inactive”.
Turning to `N#CCCOCCOCCC#N`, the Potency result in assay [10] and in [4] was “inactive” throughout. Also, the compound was classed as inactive in assay [3], in assay [5], in assay [9] and in [6].
With `CC(CC(=O)O)CC(C)(C)C` (stereo unspecified), the Potency entry in assay [1], in assay [2] and in assay [4] was “inactive” in each case. In addition, the call in assay [8], in assay [3], in assay [5], in [9] and in [6] was inactive.
Regarding `CCOC(=O)C(=O)c1csc(NC=O)n1`, the result in assay [3], in assay [5] and in assay [6] was inactive. Also, the Potency result in assay [4] was “inactive”.
As for `CC(C)C(=O)Nc1cccc(C(F)(F)F)c1`, the compound was called inactive in [3], in [5] and in assay [9]. The Potency result in assay [4] is “inactive”.
Regarding `CCCCCC1CCCC(=O)O1` (stereo unspecified), the Potency result in assay [10] and in assay [4] was “inactive” throughout. For the same compound, the compound was called inactive in assay [8], in assay [3], in assay [5] and in [6].
As to `Nc1c(NC/C=C\COc2cc(CN3CCCCC3)ccn2)c(=O)c1=O`, the Potency in assay [10] was 13.3 µM (active). The result in assay [8], in assay [3], in assay [5], in assay [9] and in assay [6] was inactive. Moreover, in [7], the Potency result was “inactive”.
Turning to `CCCCCCCC/C=C\CCCCCCCC(=O)OC[C@@H](O)[C@H]1OC[C@H](O)[C@H]1O`, the Potency entry in assay [10] is “inactive”. For the same compound, the compound was called inactive in assay [8], in [5], in assay [9] and in assay [6].
In the case of `O=C(CN1CCN(Cc2ccc3c(c2)OCO3)CC1)N1c2ccccc2Sc2ccccc21`, the Potency result in assay [10] and in assay [7] was “inactive” each time. In addition, the result in [3], in assay [5] and in [9] was inactive.
As for `CC(=O)N(CC(O)CO)c1c(I)c(C(=O)NCC(O)CO)c(I)c(C(=O)NCC(O)CO)c1I` (stereo unspecified), the Potency result in assay [1], in [2], in [7] and in assay [4] was “inactive” each time. Also, the call in [8], in [3], in assay [5], in assay [9] and in assay [6] was inactive.
On to `c1ccc(CNc2ncnc3nc[nH]c23)cc1`, for which the Potency entry in assay [2] and in assay [4] was “inactive” each time. Besides, the result in assay [3], in assay [5], in assay [9] and in assay [6] was inactive.
Turning to `Cc1ccc(C(=O)C(=O)O)cc1C`, the Potency entry in assay [7] and in [4] was “inactive” each time. Besides, the call in assay [3], in assay [5], in [9] and in assay [6] was inactive.
Turning to `CC(C)=CC(C)(C)C`, the Potency result in [2] and in assay [4] was “inactive” each time. For the same compound, the call in assay [3], in assay [5] and in assay [9] was inactive.
For `CC(C)CCC(=O)CCC(C)C`, the Potency entry in assay [10] and in [7] was “inactive” each time. Moreover, the result in [8], in assay [3], in assay [5], in assay [9] and in assay [6] was inactive.
For the compound `CCN(CC)C(=O)C1CN2CCc3cc(OC)c(OC)cc3C2CC1OC(C)=O` (stereo unspecified), the outcome in assay [3] and in assay [5] was inactive. Besides, in assay [4], the Potency entry was “inactive”.
In the case of `O=C(COCCOCCOCC(=O)Nc1c(I)cc(I)c(C(=O)O)c1I)Nc1c(I)cc(I)c(C(=O)O)c1I`, the Potency entry in assay [10], in assay [7] and in [4] was “inactive” in each case. Besides, the outcome in assay [3] and in [5] was inactive.
For `COc1ccc(OC)c(NC(=O)CC(C)=O)c1`, the call in assay [3], in assay [5], in assay [9] and in assay [6] was inactive. Also, in [4], the Potency entry was “inactive”.
Turning to `C/C=C(\C)C(=O)OCC/C=C\CC`, the Potency entry in assay [2] and in [4] was “inactive” in each case. Further, the outcome in assay [3], in assay [5] and in assay [9] was inactive.
On to `CO/N=C(/C(=O)N[C@@H]1C(=O)N2C(C(=O)O)=C(Cn3nnc(C)n3)CS[C@H]12)c1csc(N)n1`, for which the Potency entry in [2] and in assay [4] was “inactive” in each case. Also, the compound was classed as inactive in assay [3], in assay [5], in assay [9] and in [6].
